40 molecules from PubChem BioAssay (NCATS) can be followed below.

Records with an inconclusive call do not appear. Unmarked numbers belong to inactive results. Calls come from the whole dose curve.
Potency is the fitted concentration of half-maximal effect.

The experiment can be described thus: Cell Viability - HepG2 (AID 433).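 Note: potency for ATP loss meaning cytotoxicity.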 The settings on record: qHTS. An excerpt:
NIH Chemical Genomics Center [NCGC]
NIH Molecular Libraries Screening Centers Network [MLSCN]
National Institutes of Environmental Health Sciences [NIEHS]
National Toxicology Program [NTP]
We have developed a 1536-well cell-based assay for quantitative high throughput screening (qHTS) against a number of cell lines to determine in vitro cytotoxicity of small molecules. This particular assay uses the HepG2 cell line which is derived from hepatocellular carcinoma.
NCGC Assay Protocol Summary:
The CellTiter-Glo luminescent cell viability assay (Promega) is a homogeneous method to measure the number of viable cells in culture. The end point readout of this assay is based on quantitation of intracellular ATP, an indicator of metabolic activity, using the luciferase reaction. Luciferase catalyzes the oxidation of beetle Luciferin to oxyluciferin and light in the presence of ATP. The luminescent signal is proportional to amount of ATP present.
Using the CellTiter-Glo luminescent cell viability assay, the amount of cellular ATP was measured in the HepG2 cell line with complete culture medium following compound treatment for 40 hours. The assay was performed in opaque white Kalypsys 1536-well plates. In the screen, tamoxifen and doxorubicin were used as positive controls. Library compounds were measured for their ability to cause acute toxicity in the cell line, as reflected by a decrease in intracellular ATP levels, in a concentration-dependent manner. Data were normalized to the controls for basal activity (DMSO only) and 100% inhibition (100 uM tamoxifen). AC50 values were determined from concentration-response data modeled with the standard Hill equation.
qHTS protocol fo CellTiter Glo HepG2 cellular assay
[Step] [Parameter] [Value] [Description]
1. Reagent; 5 uL; 1500 HepG2 cells/well
2. Time; 5 hr; 37 °C incubation
4. Controls; 23 nL; Tamoxifen 0.34 uM to 100 uM & Doxorubicin 0.02 nM to 100 uM
5. Time; 40 hr; 37 °C incubation
6. Reagent; 5 uL; CellTiter Glo reagent
7. Time; 20 min; Room Temperature
8. Detection; Luminescence; Viewlux plate reader
Keywords: cell viability, cytotoxicity, HepG2 cell line, luminescence, NTPHTS, NTPHTS_NCGC, NIEHS, EPA, DSSTox, MLSMR, MLSCN, NIH Roadmap, qHTS, NCGC
(In general: Quantitative high-throughput screening tests each substance at several concentrations.)
In the case of `Cc1ccc(Cl)cc1N`, the Potency is greater than 92 µM. Turning to `C=C(C)C1CC=C(C)C(OC(C)=O)C1` (stereo not given), the Potency is greater than 92 µM.

For `CCC(C)(C)OC`, the Potency is greater than 92 µM. As for `CCc1ccccc1O`, the Potency is greater than 92 µM. In the case of `c1ccc(Nc2ccccc2)cc1`, the Potency was greater than 92 µM. As to `C[C@@H]1O[C@@H](O[C@@H]2[C@@H](O)[C@H](OCCc3ccc(O)c(O)c3)O[C@H](CO[C@@H]3O[C@H](CO)[C@@H](O)[C@H](O)[C@H]3O)[C@H]2OC(=O)/C=C/c2ccc(O)c(O)c2)[C@H](O)[C@H](O)[C@H]1O`, the Potency is greater than 92 µM.

On to `CC(=O)c1nccs1`, for which the Potency is greater than 92 µM.

Regarding `CC(C)C(C)C`, the Potency is greater than 92 µM.

On to `Cc1ccccc1C=O`, for which the Potency was greater than 92 µM. Turning to `CO[Si](CCCNCCC[Si](OC)(OC)OC)(OC)OC`, the Potency was greater than 92 µM. In the case of `CCCCC(CC)COC(=O)CCCCC(=O)OCC(CC)CCCC` (stereo not given), the Potency is greater than 92 µM. As for `CC(=O)c1cc(C)oc1C`, the Potency is greater than 92 µM. For `CC(C)=C1CCC(C)CC1=O` (stereo not given), the Potency was greater than 92 µM. As for `[O-]/[N+](=N\O)c1ccccc1`, the Potency was greater than 92 µM.

Take `CCCCOCCOCCOCCCC`: the Potency was greater than 92 µM. Consider `Cc1ccc(Cl)cc1`, for which the Potency was greater than 92 µM. With `Cc1cccc([N+](=O)[O-])c1C(=O)O`, the Potency is greater than 92 µM. Turning to `CCOC(C)(C)C`, the Potency is greater than 92 µM. The same measure for `O=[N+]([O-])c1ccccc1CCO`: greater than 92 µM. `CC(C)Cc1nccs1`: the Potency was greater than 92 µM.

For `CCc1ccccc1`, the Potency is greater than 92 µM. Consider `COc1ccc(OC)cc1`, for which the Potency is greater than 92 µM. Under `CC1CCC2CC1C2(C)C` (stereo not given) stands greater than 92 µM; under `FC(F)(F)c1cccc(Cl)c1`, greater than 92 µM; under `CSc1ccc(C=O)cc1`, greater than 92 µM. With `O=[N+]([O-])c1ccc(CCO)cc1`, the Potency was greater than 92 µM. As for `CCOc1cccc(N)c1`, the Potency is greater than 92 µM. Turning to `COc1cccc2sc(N)nc12`, the Potency is greater than 92 µM.

As to `N#CCc1ccccc1[N+](=O)[O-]`, the Potency is greater than 92 µM. For `O=CNc1ccccc1`, the Potency was greater than 92 µM. In the case of `C=CCCCCCCC=C`, the Potency was greater than 92 µM. With `S=C([S-])NCCNC(=S)[S-].[Zn+2]`, the Potency was greater than 92 µM. As to `FC(F)(F)c1ccccc1Cl`, the Potency is greater than 92 µM. Regarding `C=C(C)OC(C)=O`, the Potency was greater than 92 µM. Turning to `C=CCOC(=O)COCCC(C)C`, the Potency was greater than 92 µM. The same measure for `Cc1nc2ccc(Cl)cc2[nH]1`: greater than 92 µM. For the molecule `OC(CCl)CCl`, the Potency was greater than 92 µM. For `c1ccc2[nH]cnc2c1`, the Potency is greater than 92 µM. Consider `CCCC(C)CO` (stereo not given), for which the Potency was greater than 92 µM.

Take `Nc1ccccc1S(=O)(=O)O`: the Potency was greater than 92 µM.
